DT40 TDP1 no CPT: qHTS for Inhibitors of human tyrosyl-DNA phosphodiesterase 1 (TDP1): qHTS in cells in absence of CPT; Potency, µM (titrated, usually from 46.2 µM), actives largely listed as inhibitors; 420,000 tested, 15% active; DT40 Tdp1-/- hTDP1 cells, no CPT, ATP luminescence, 48 h; further: nearly all actives have a fitted effect of over 55% in size
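Growth of hTDP1-complemented DT40 Tdp1-knockout cells is measured by ATP luminescence after at least 48 hr compound exposure at 37 °C, with DMSO substituting for the 20 nM CPT used in the parallel screen.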
Giardia kill: Small Molecules that selectively kill Giardia lamblia: qHTS | Giardia lamblia trophozoite viability | 340,000 tested, 0.15% active | activity change, % at 7.66 µM, hits read low; in the data active means activity change below about -80%; inconclusive means between about -30% and that limit;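 further: parasites exposed to compound for two days anaerobically before the ATP read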
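Anaerobic 48 hrs incubation at 37 deg C of 100 trophozoites/well with test compounds; ATPLite 1-Step luminescence, 15-30 min RT, reports cellular ATP as viability.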
ELG1 DNA repair: qHTS screen for small molecules that inhibit ELG1-dependent DNA repair in human embryonic kidney (HEK293T) cells expressing luciferase-tagged ELG1 | 330,000 tested, 2.3% active | HEK293T ELG1-luciferase reporter, luminescence, 16 h; DNA damage induced by 5-fluorouridine | AID 504467, 2011 | Potency, µM (series often up to 46.1 µM), most hits filed as inhibitors; further: nearly all actives have a fitted effect of over 55% in size
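5-Fluorouridine DNA damage + compound/DMSO, 2,000 cells/well, 16 h, 37 °C/5% CO2. ONE-Glo, 30 min RT, luminescence. Readout = decrease in reporter signal.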
TDP1 inh: qHTS Assay for Inhibitors of Tyrosyl-DNA Phosphodiesterase (TDP1); Tyrosyl-DNA phosphodiesterase 1 (Homo sapiens), Q9NUW8; recombinant TDP1, AlphaScreen DNA substrate cleavage; Potency, µM (doses to about 130 µM), actives largely listed as inhibitors; 350,000 tested, 0.28% active; AID 485290, 2010; further: nearly all actives have a fitted effect of over 40% in size
Target sequence (Q9NUW8 whole entry, looked up): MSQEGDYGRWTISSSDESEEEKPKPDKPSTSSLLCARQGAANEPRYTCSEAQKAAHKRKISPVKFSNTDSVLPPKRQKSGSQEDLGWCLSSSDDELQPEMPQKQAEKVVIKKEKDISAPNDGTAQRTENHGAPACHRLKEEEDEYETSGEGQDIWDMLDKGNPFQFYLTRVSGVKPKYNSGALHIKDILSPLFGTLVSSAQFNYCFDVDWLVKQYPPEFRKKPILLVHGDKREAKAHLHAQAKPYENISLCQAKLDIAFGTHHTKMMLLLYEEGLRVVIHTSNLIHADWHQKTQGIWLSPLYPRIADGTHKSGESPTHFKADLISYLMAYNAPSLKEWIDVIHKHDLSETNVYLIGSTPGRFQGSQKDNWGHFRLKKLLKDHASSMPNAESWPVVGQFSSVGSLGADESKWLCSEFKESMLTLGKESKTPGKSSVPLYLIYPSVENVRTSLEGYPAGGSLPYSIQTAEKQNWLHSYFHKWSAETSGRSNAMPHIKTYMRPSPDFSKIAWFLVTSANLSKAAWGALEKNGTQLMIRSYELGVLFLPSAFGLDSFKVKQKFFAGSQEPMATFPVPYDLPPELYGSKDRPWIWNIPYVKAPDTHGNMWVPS
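Here, a 5' biotin and 3' phosphotyrosine-FITC DNA oligonucleotide reports Tdp1 activity: intact substrate bridges AlphaScreen beads, while cleavage leaves a 3' phosphate and drops signal. All incubations at room temperature.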
DT40 TDP1 CPT: qHTS for Inhibitors of human tyrosyl-DNA phosphodiesterase 1 (TDP1): qHTS in cells in presence of CPT. 420,000 tested, 12% active. Potency, µM (series often up to 46.2 µM), usual class: inhibitors. chicken DT40 Tdp1-/-;hTDP1 cells + 20 nM CPT, ATP luminescence, 48 h; further: nearly all actives have a fitted effect of over 55% in size
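Chicken DT40 Tdp1-/- cells stably complemented with human TDP1 were seeded at 400 cells/well in medium containing 20 nM camptothecin, exposed to pin-transferred compounds, and grown at 37 °C for at least 48 hr. Viability was read as ATP luminescence.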
IL-1B inflam inh: qHTS for Inhibitors of Inflammasome Signaling: IL-1-beta AlphaLISA Primary Screen; THP-1 LPS/ATP IL-1B secretion, AlphaLISA, 16 h; active compounds read low; activity change, % at 57.5 µM; 360,000 tested, 4.7% active; AID 743279, 2014; in the data active means activity change below about -50%; inconclusive means mostly about -30% to -49%
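Secreted IL-1B measured by AlphaLISA bead assay after 16 h compound exposure of THP-1 cells; compounds (final up to 57.5 uM) added 1 h before LPS (250 ng/mL) and ATP (1.25 mM) stimulation; lower signal means less secretion.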
A number is an active result; – = inactive; ? = inconclusive; · = not tested or not shown; [ ] = another dose, or the depositor's remark. This is a sample that favours compounds with a hit; in the whole collection about 19% have one here. Unless noted, the call rests on the fitted dose curve; in most records, active means well fitted curve in the direction sought with a large enough effect; inconclusive means small, poorly fitted or top-dose-only effect, or another doubt; inactive means no such curve, though single readings can be large; an effect the other way counts as inactive or inconclusive.

SMILES | DT40 TDP1 no CPT | Giardia kill | ELG1 DNA repair | TDP1 inh | DT40 TDP1 CPT | IL-1B inflam inh
O=C(c1ccccc1)c1ccc(N2CCOCC2)c(F)c1 | ? | – | ? | – | – | –
Cc1cc(C)c(S(=O)(=O)N2CCN(c3ccccn3)CC2)c(C)c1 | – | – | – | – | – | ?
CC1CCCN(CCCNC(=O)CN2C(=O)CSc3ccc(S(=O)(=O)N4CCOCC4)cc32)C1 (stereo not given) | – | – | – | – | – | –
N#C/C(=C/c1cn(-c2ccccc2)nc1-c1cccc(OCc2ccccc2)c1)C(=O)NCCCn1ccnc1 | ? | – | 13µM | – | ? | -75
O=C(Nc1cccc(F)c1)N1CCN(C/C=C/c2ccccc2)CC1 | – | – | ? | – | – | –
O=C(Oc1ccccc1)N1CCC[C@@]2(CCN(c3ncccn3)C2)C1 | – | · | · | · | – | ·
Fc1ccccc1NC(=S)NCCc1ccc(Cl)cc1 | – | – | ? | – | ? | ?
Cc1ccc(OCC(=O)Nc2ccccc2C(=O)OCc2cc(=O)n3nc(C4CC4)sc3n2)cc1 | 10µM | · | · | – | 7.3µM | ·
Cc1ccc(C2Nc3cccc4cccc(c34)N2)s1 | 18µM | – | – | – | ? | –
COc1ccc(C(=O)Nn2c(CCC(=O)O)ccc2-c2ccc(C)cc2)cc1OC | ? | – | – | – | – | –
CN(C)CCCn1cnc2c(c1=N)C(c1ccccc1)c1ccc3ccccc3c1O2 (stereo not given) | ? | ? | ? | · | 6.5µM | –
CCOC(=O)c1c(NC(=O)C2c3ccccc3Oc3ccccc32)sc(C)c1CC | – | · | · | – | – | ·
C[n+]1ccc(/C=C/c2ccc(F)cc2)c2ccccc21 | 13µM | · | · | · | 8.9µM | ·
Cc1ccc2c(=O)cc(CSc3ncn[nH]3)[nH]c2c1C | ? | · | · | – | ? | ·
CC[C@@H]1C(c2cccc(Cl)c2)=NN(c2ccc(Br)cc2)[C@H]1C(=O)N1CCOC1=O | ? | – | – | – | ? | -66
O=c1c(C=NCCCO)c(-c2ccccc2)[nH]n1-c1nc2ccccc2s1 | ? | – | – | – | 13µM | –
Cc1cccc(OCC(=O)Nc2ccc(N3CCN(C(=O)c4ccccc4)CC3)cc2)c1 | 15µM | – | 18µM | – | ? | -68
COc1ccc(C(C(=O)NCc2ccccc2)N(C(=O)Cn2nnc3ccccc32)c2ccc(F)cc2)cc1 (stereo not given) | 15µM | · | · | – | ? | ·
Cn1cc(C(=O)C(=O)N2CCCCC2)c2ccccc21 | – | – | · | · | – | –
CSc1nc2sc3c(c2c(=O)n1C)CCC(C)C3 (stereo not given) | ? | – | ? | – | – | –
O=C(NCCCc1cnc[nH]1)NCCCN(Cc1ccc(Cl)cc1)c1ccc(Br)cn1 | 4µM | – | · | · | 2.2µM | ·
COc1ccc(CNc2ncncc2-c2ccc(N(C)C)cc2)c(OC)c1 | ? | · | · | · | 18µM | ·
CCCCN(CC)S(=O)(=O)c1ccc(C(=O)Nc2nnc(-c3ccccc3Cl)o2)cc1 | · | · | ? | – | · | ·
CC(=O)N1CCc2cc(CNS(=O)(=O)c3cccs3)ccc21 | – | · | · | – | – | ·
Cc1nc2ccccc2c2c1CC(C)S2 (stereo not given) | – | – | – | – | – | –
SMILES | DT40 TDP1 no CPT | Giardia kill | ELG1 DNA repair | TDP1 inh | DT40 TDP1 CPT | IL-1B inflam inh
Cc1cccc(NC(=O)c2sc3ncnc(N(C)C4CCCCC4)c3c2C)c1C | ? | · | · | – | ? | ·
COc1ccc(CNc2cccc3[nH]c(C(F)(F)F)nc23)cc1 | ? | – | ? | · | ? | -71
COc1ccc(C(=O)N2CCC3(CC2)CN(c2ncccn2)C3)cc1 | – | · | · | · | – | ·
Cc1cc(C)c2nc(C)cc(Nc3ccc(C(=O)N(C)C)cc3)c2c1 | – | – | – | – | – | –
Cc1ccc(/C=C2/Sc3ccc(C(=O)NCc4ccccn4)cc3NC2=O)cc1 | – | – | – | 32µM | ? | –
Cc1nn(C)c2c1c(-c1ccccc1)cc(=O)n2Cc1ccccc1C#N | ? | · | · | – | 23.1µM | ·
Cc1ccc(-c2cc(-c3ccccc3)c(C#N)c(SCC(O)CS(=O)(=O)Cc3ccccc3)n2)cc1 (stereo not given) | ? | · | · | –[12.3 µM] | ? | ·
Cc1ccc(NC(=O)CSc2ncn[nH]2)c([N+](=O)[O-])c1 | – | ? | ? | – | – | –
COc1ccc(CNC(=O)C2(CC3CC(c4ccccc4)=NO3)CCNCC2)cc1 (stereo not given) | – | – | · | · | ? | –
Cc1nnc(SCC(=O)Nc2nc3c(s2)CC(C)CC3)s1 (stereo not given) | 10µM | – | – | – | ? | –
Cc1ccc(Nc2sc(C(=O)c3ccccc3)c(N)c2C(=O)Nc2ccc(Cl)cc2)cc1 | 18µM | · | · | – | ? | ·
CS(=O)(=O)c1ccc(/C=C2\C=Cc3ccccc32)cc1 | 20µM | · | · | · | ? | ·
Cc1[nH]c2ccccc2c1C(=O)CSc1n[nH]c(N)n1 | – | – | – | – | – | –
CCN1CCN(c2ccc(NC(=O)COc3ccccc3Cl)cc2)CC1 | 18µM | – | – | – | ? | –
CCN1C(=S)SC(=O)C1=C1C=C(C)N(Cc2ccco2)C(C)=C1 | 5.2µM | – | ? | – | 4.6µM | –
Cc1cc(C)c2nc(C)cc(Nc3ccc(C(=O)NCCO)cc3)c2c1 | ? | – | – | – | – | -90
CCc1cccc(NS(=O)(=O)c2c(C)nc3sc(CC)nn3c2=O)c1 | 20.6µM | – | – | – | ? | –
O=C(N/N=C/c1ccc(O)c(O)c1)c1cccc(S(=O)(=O)N2CCCC2)c1 | ? | – | – | – | – | –
COc1cccc2c(N/N=C/c3ccc(O)c(O)c3)cc(C)nc12 | – | – | ? | – | – | –
CC(=O)N1CCC2(CC1)CCN(c1ccc(-c3ccccc3)cc1)CC2 | 8.2µM | · | · | · | 10µM | ·
COCCN(C(=O)COC(=O)Cc1coc2cc3c(cc12)CCC3)c1c(N)n(Cc2ccccc2)c(=O)[nH]c1=O | ? | – | – | 13µM | ? | –
Cc1nn(CC(=O)NC2CC2)c(C)c1S(=O)(=O)N(C)C | – | · | · | · | – | –
Cc1cccc(NC(=O)c2cn(-c3ccccc3)nc2-c2ccccc2)c1 | 16µM | – | – | – | ? | –
